Consider three molecules from the supplement of paper PMC8728848.

Common to all, as to test: glycan array binding signal (z-score within array); higher = stronger binding
Holding throughout (conditions): glycan notation: IUPAC condensed, linker removed

In assay [1] the target is Glc(a1-3)Glc(a1-3)Glc(a1-3)Glc. Summed up: (§1)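 The binding signal is a Z-score computed within each array. Data were drawn from 3228 arrays in the Consortium for Functional Glycomics database, restricted to those with a known protein sequence. Scores were averaged over arrays of the same protein sequence at different concentrations or buffers, and over linkers, and negative values can be taken as non-binding.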

Assay [2] has as its target Glc(a1-4)Glc(a1-4)Glc(a1-4)Glc(a1-4)Glc(a1-4)Glc(a1-4)Glc(a1-4)Glc(a1-4)Glc(a1-4)Glc. In outline:
as §1

Assay [3] concerns the target Glc(b1-3)Glc(b1-3)Glc(b1-3)Glc(b1-3)Glc(b1-3)Glc. In outline: as §1
Assay [4] concerns the target Glc(b1-3)Glc(b1-3)Glc(b1-3)Glc(b1-3)Glc(b1-3)Glc(b1-3)Glc(b1-3)Glc(b1-3)Glc(b1-3)Glc(b1-3)Glc. In outline:
as §1

The target of assay [5] is Glc(b1-3)Glc(b1-3)Glc(b1-3)Glc(b1-3)Glc(b1-3)Glc(b1-3)Glc(b1-3)Glc(b1-3)Glc(b1-3)Glc(b1-3)Glc(b1-3)Glc. In outline: as §1
Assay [6] addresses Glc(b1-3)Glc(b1-3)Glc(b1-3)Glc(b1-3)Glc(b1-3)Glc(b1-3)Glc(b1-3)Glc(b1-3)Glc(b1-3)Glc(b1-3)Glc(b1-3)Glc(b1-3)Glc. In outline: as §1
Assay [7] has as its target Glc(b1-4)Glc(b1-4)Glc(b1-4)Glc(b1-4)Glc(b1-4)Glc(b1-4)Glc. Summed up: as §1
Assay [8] addresses Glc(a1-6)Glc(a1-6)Glc(a1-6)Glc(a1-6)Glc(a1-6)Glc(a1-6)Glc(a1-6)Glc. In outline: as §1
Assay [9] concerns the target Glc(b1-2)Glc(b1-2)Glc(b1-2)Glc(b1-2)Glc(b1-2)Glc(b1-2)Glc(b1-2)Glc. Summed up: as §1
Assay [10] has as its target Glc(b1-2)Glc(b1-2)Glc(b1-2)Glc(b1-2)Glc(b1-2)Glc(b1-2)Glc(b1-2)Glc(b1-2)Glc(b1-2)Glc(b1-2)Glc. Summed up: as §1
The target in assay [11] is Glc(b1-2)Glc(b1-2)Glc(b1-2)Glc(b1-2)Glc(b1-2)Glc(b1-2)Glc(b1-2)Glc(b1-2)Glc(b1-2)Glc(b1-2)Glc(b1-2)Glc(b1-2)Glc. In outline: as §1
In assay [12] the target is Glc(b1-3)Glc(b1-3)Glc(b1-3)[Glc(b1-6)]Glc(b1-3)Glc(b1-3)Glc(b1-3)Glc(b1-3)[Glc(b1-6)]Glc(b1-3)Glc. In outline:
as §1

The target of the next assay is Glc(b1-3)Glc(b1-4)Glc. In outline: as §1
Assay [13] concerns the target Glc(b1-6)Glc(b1-6)Glc(b1-6)Glc(b1-6)Glc(b1-6)Glc(b1-6)Glc(b1-6)Glc(b1-6)Glc(b1-6)Glc(b1-6)Glc. In outline: as §1
In assay [14] the target is Man(b1-4)Man(b1-4)Man(b1-4)Man. Summed up: as §1
The target in assay [15] is Glc(a1-2)Glc(a1-2)Glc(a1-2)Glc(a1-2)Glc(a1-2)Glc(a1-2)Glc(a1-2)Glc(a1-2)Glc. Summed up: as §1
In assay [16] the target is Glc(a1-3)Glc(a1-3)Glc(a1-3)Glc(a1-3)Glc(a1-3)Glc(a1-3)Glc(a1-3)Glc(a1-3)Glc(a1-3)Glc(a1-3)Glc(a1-3)Glc. In outline: as §1
Assay [17] has as its target Glc(a1-4)Glc(a1-4)Glc(a1-4)Glc. Summed up:
as §1

For assay [18], the target named is Glc(a1-4)Glc(a1-4)Glc(a1-4)Glc(a1-4)Glc(a1-4)Glc. Summed up: as §1
In assay [19] the target is Glc(a1-4)Glc(a1-4)Glc(a1-4)Glc(a1-4)Glc(a1-4)Glc(a1-4)Glc(a1-4)Glc. In outline: as §1
The target of assay [20] is Glc(a1-4)Glc(a1-4)Glc(a1-4)Glc(a1-4)Glc(a1-4)Glc(a1-4)Glc(a1-4)Glc(a1-4)Glc(a1-4)Glc(a1-4)Glc(a1-4)Glc. In outline: as §1
The target of assay [21] is Glc(b1-3)Glc(b1-3)Glc(b1-3)Glc(b1-3)Glc(b1-3)Glc(b1-3)Glc(b1-3)Glc. Summed up:
as §1

The next assay addresses Glc(b1-4)Glc(b1-4)Glc. Summed up: as §1
Assay [22] concerns the target Glc(b1-4)Glc(b1-4)Glc(b1-4)Glc(b1-4)Glc(b1-4)Glc(b1-4)Glc(b1-4)Glc(b1-4)Glc. In outline:
as §1

Assay [23] concerns the target Glc(b1-6)Glc(b1-6)Glc(b1-6)Glc(b1-6)Glc(b1-6)Glc(b1-6)Glc(b1-6)Glc(b1-6)Glc(b1-6)Glc. Summed up: as §1

Shown is part of a subset that was picked to be rich in the strongest signals.

B1: Lam16A (Thermotoga maritima), Q9WXN1 (protein)
chain: EQINNGTFDEPIVNDQANNPDEWFIWQAGDYGISGARVSDYGVRDGYAYITIADPGTDTWHIQFNQWIGLYRGKTYTISFKAKADTPRPINVKILQNHDPWTNYFAQTVNLTADWQTFTFTYTHPDDADEVVQISFELGEGTATTIYFDDVTVSPQ
In the case of B1, the “glycan array binding signal (z-score)” value in assay [1] was -0.373; in [2] it was -0.363; in assay [3], 1.79; in [4], 3.64; in assay [5], 4.46; in assay [6], 4.88. The “glycan array binding signal (z-score)” value in [7] was -0.373.

B2: Dectin-1 (Mus musculus), Q6QLQ4 (protein)
chain: EYGHNSGRNPEEKDNFLSRNKENHKPTESSLDEKVAPSKASQTTGGFSQPCLPNWIMHGKSCYLFSFSGNSWYGSKRHCSQLGAHLLKIDNSKEFEFIESQTSSHRINAFWIGLSRNQSEGPWFWEDGSAFFPNSFQVRNTAPQESLLHNCVWIHGSEVYNQICNTSSYSICEKEL
Take B2: the “glycan array binding signal (z-score)” value is -0.161 in assay [8]; -0.206 in assay [9]; -0.206 in assay [10]; -0.182 in assay [11]; 0.83 in assay [4]; 5.77 in assay [5]. Also, the “glycan array binding signal (z-score)” value is 6.71 in [6]; -0.182 in [12]; -0.182 with Glc(b1-3)Glc(b1-4)Glc; -0.13 in assay [13]; -0.038 in [14].

B3: Pul13 (Thermotoga maritima), O33840 (protein)
chain: ETTIVVHYHRYDGKYDGWNLWIWPVEPVSQEGKAYQFTGEDDFGKVAVVKLPMDLTKVGIIVRLNEWQAKDVAKDRFIEIKDGKAEVWILQGVEEIFYEKP
B3: the “glycan array binding signal (z-score)” value in assay [15] is -0.351; in assay [16], -0.3; in [17] it was 2.43; in [18], 3.61; in assay [19], 4.12; in assay [20], 3.44. The “glycan array binding signal (z-score)” value (in [3]; in assay [21]; with Glc(b1-4)Glc(b1-4)Glc; in assay [22]; in assay [23]) was -0.351 each time.
